Test results taken from publication PMC4552634, “A New Set of Chemical Starting Points with Plasmodium falciparum Transmission-Blocking Potential for Antimalarial Drug Discovery” (PLoS ONE, 2015).
Hit rate of the full screen: of about 13,000 compounds, about 3,200 (25%) showed an effect of 50% or more. This is one part of the list.

Tested on: P. falciparum stage V gametocytes
Design: BacTiter-Glo ATP luminescence viability of purified stage V gametocytes in 384-well plates, per cent inhibition versus DMSO
Settings: 48 h, 5 µM; inhibitor

SMILES | % Inhibition
Cc1cccc2nc(-c3ccc(-c4cccc(CN5CCC(N)C5)c4)s3)[nH]c12.O=C(O)C(F)(F)F (stereo not drawn) [TCMDC-133873] | 89.08%
CC[C@H](C)CNC(=O)c1cncc(-c2cccc(CN(C)C3CCN(C)CC3)c2)c1 [TCMDC-134225] | 17.67%
CCCCCCNc1cc(C)nc2ccc(OC)cc12.Cl [TCMDC-137623] | -4.593%
Cc1nc2ccc3ccc(CNc4ccc5c(c4)CN([C@@H](CCC(=O)O)C(=O)O)C5=O)cc3c2c(=O)[nH]1 [TCMDC-131928] | 20.65%
C=C[C@H]1CN2CC[C@H]1C[C@H]2[C@H](OS(=O)(=O)O)c1ccnc2ccccc12 [TCMDC-138341] | 14.93%
Nc1ncc(-c2ccc(S(=O)(=O)Nc3ccc(C(=O)N[C@@H](CCC(=O)O)C(=O)O)cc3)cc2)c(=O)[nH]1 [TCMDC-137342] | -1.262%
Cc1noc(-c2ccc(N3CCC(C(=O)N4CCN(C(C)C)CC4)CC3)cc2)n1 [TCMDC-136012] | 8.914%
NC(=O)c1cccc(Nc2nccc(Nc3ccc(Oc4cccc5ccccc45)cc3)n2)c1 [TCMDC-138599] | -18.47%
CCOc1cc(C(=O)NC2CCN(Cc3ccccc3)CC2)ccc1-c1nc2cc(Cl)c(F)cc2[nH]1 [TCMDC-140096] | -27.97%
O[C@H]1[C@H](OCc2ccc(-c3ccccc3)cc2)CC[C@@H]1N1CCCCC1 [TCMDC-132078] | -8.021%
CC(C)(C)c1ccc(OCCCON2C(N)=NC(N)=NC2(C)C)c(C(C)(C)C)c1 [TCMDC-131308] | 56.27%
CCOc1cc(C)ccc1C1CCN(CCCCNC(=O)c2ccc(-c3ccc(Cl)cn3)cc2)CC1 [TCMDC-138562] | -60.76%
N=C(N)c1ccc2[nH]c(-c3cc4cc(C(=N)N)ccc4o3)cc2c1 [TCMDC-137436] | -17.43%
CCCC(=O)Nc1ccc(Nc2nc(C)cc(N3CCCC3)n2)cc1 [TCMDC-124718] | -11.42%
O=C(/C=C/c1ccccc1F)NC1CCC(CCN2CCc3ccc(-c4cccnc4)cc3CC2)CC1 (stereo not shown) [TCMDC-140229] | -63.4%
CC(C)CCNc1nc(NCc2ccccc2)c2cc(O)ccc2n1 [TCMDC-138436] | 91.5%
O=C(NCCN1CCC(c2ccncc2)CC1)c1ccc(Nc2nccc(Nc3ccc(Oc4ccccc4)cc3)n2)cc1 [TCMDC-138610] | -43.68%
CCCCNC(=O)C1CCCN(C(=O)c2ccc(O)c(-c3ccc(Cl)c(Cl)c3)c2)C1 (stereo not shown) [TCMDC-140887] | -1.062%
COc1ccc(CN2CCC(CNCCc3ccccc3Oc3ccccc3)CC2)cc1 [TCMDC-141350] | 98.78%
COc1ccc2nccc([C@@H](O)CN3CCC(NCc4cc5ccccc5cn4)CC3)c2n1 [TCMDC-140714] | 12.93%
O=S(=O)(c1cccc(C(F)(F)F)c1)N1CCC(CO)(Cc2cccc(C(F)(F)F)c2)CC1 [TCMDC-124606] | 41.83%
CN=C(N)c1ccc(NC(=O)Nc2ccc(C(N)=NC)cc2)cc1 [TCMDC-137211] | 3.891%

SMILES | % Inhibition
CC1(CCc2ccccc2)N=C(N)N=C(N)C1c1ccc(Cl)c(Cl)c1 (stereo not shown) [TCMDC-136376] | 33.71%
O=C(NCCc1ccccc1)N(Cc1cccc(-c2ccc(CNCc3ccc4c(c3)OCO4)cc2)c1)C1CCN(Cc2ccccc2)CC1 [TCMDC-140619] | 40.48%
Cc1[nH]c2ccccc2c1CC1CCN(CC2CCN(C(=O)/C=C/c3ccc(Cl)c(Cl)c3)CC2)CC1 [TCMDC-140128] | -40.98%
COc1cc(OC)c2c(C)cc(NCCCn3ccnc3)nc2c1 [TCMDC-125762] | 61.26%
COc1ccc(-c2cccc(NC(=O)c3ccc(Cl)cc3)c2)cc1CN1CCNCC1 [TCMDC-132601] | 95.75%
CCNc1cc(C(=O)N[C@@H](Cc2ccccc2)[C@H](O)CNCCC(C)(C)C)c(F)c(N2CCCCS2(=O)=O)c1 [TCMDC-135165] | 62.14%
Cc1csc2nc(C(C)c3ccc(NC(=O)c4cccs4)cc3)oc(=O)c12 (stereo not drawn) [TCMDC-139034] | 5.722%
COc1ccc(-c2nc3c(N)nc(N)nc3nc2C(C)C)cc1 [TCMDC-132109] | -10.94%
CC(C)(C)c1cc(C(=O)Nc2ccc(C(=N)N)cc2)c(O)c(C(C)(C)C)c1 [TCMDC-136316] | 24.98%
COc1ccc(CN2CCCN(Cc3cccc(NC(=O)c4ccc5ccccc5c4)c3)CC2)cc1 [TCMDC-141853] | -65.02%
CCN(CC)CCNC(=O)c1ccc(NC(=O)c2oc3c(Cl)cccc3c2C)cc1 [TCMDC-125463] | 22.65%
Cc1cc(CNCCCCCNCc2ccc(Cl)cc2)ccc1O [TCMDC-140411] | 48.45%
COc1ccc(Nc2nc(NCc3ccc(-n4ccnc4)cc3)cc(-c3ccc(OC)cc3)n2)cc1 [TCMDC-134025] | -3.76%
FC(F)(F)c1cc(C(F)(F)F)c2cc(CNCCCNc3nc4ccccc4[nH]3)[nH]c2c1 [TCMDC-139965] | -11.18%
CCNc1cc(C)nc(Nc2ccc(NC(=O)c3ccco3)cc2)n1 [TCMDC-124982] | -6.858%
CN1CCC(NCc2cccc(-c3ccc(S(=O)(=O)NCCN4CCCC4)s3)c2)CC1 [TCMDC-132218] | 98.17%
CN1CCN(c2ccnc3cc4c(cc23)N(C(=O)Nc2ccc3c(c2)CCCC3=O)CC4)CC1 [TCMDC-139372] | 0.5076%
O=c1nc(C=Cc2ccc(Br)cc2)oc2ccccc12 [TCMDC-123878] | 22.17%
COc1cccc(-c2cc(C(=O)NC3CCC(N4CCC(c5ccccc5C)CC4)CC3)[nH]n2)c1 (stereo not drawn) [TCMDC-133532] | 73.16%
COc1ccc(C(=O)NC2CCN(c3ccnc4cc(Cl)ccc34)C2)cc1 (stereo not shown) [TCMDC-133648] | 42.46%
C=CCn1cc(C2CCN(CCCCNC(=O)c3sc(-c4ccc(C(F)(F)F)cc4)nc3CO)CC2)c2cc(OC)ccc21 [TCMDC-138828] | 92.56%
